Source: PubChem (National Center for Advancing Translational Sciences (NCATS))
Sampled rows, rich in hits. Any-hit rate of the full collection: about 7.4%.
KinaseGlo FLuc = Kinase-Glo luciferase inhibition (counter-screen); Kinase-Glo luciferase, ATP luminescence, 8 min; Potency, µM (highest dose often 38.3 µM), inactives show top-dose activity change, negative = inhibition, usual class: inhibitors; 200,000 compounds, 0.28% hits; note: % is set by controls: 0 for no effect and ±100 for the full control effect; nearly all actives have a fitted effect of over 60% in size
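Inhibition of Kinase-Glo luciferase light generation was assessed at 10 uM ATP in pH 7.2 imidazole buffer, with luminescence measured after eight minutes at ambient temperature.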
Rab9 prom act = activates the Rab9 promoter | Huh7 Rab9 promoter-luciferase reporter, luminescence, 24 h | Potency, µM (highest dose often 9.22 µM), for inactives: top-dose activation, negative = inhibition, usual class: activators | 320,000 compounds, 2.8% hits | AID 485297; note: % of control where 0% means no effect; nearly all actives have a fitted effect of over 60% in size
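Huh7 cells stably carrying a Rab9 promoter-luciferase reporter, 1500 cells per well in OP-MEM I with 10% FBS, treated with compound 24 hours at 37C. Luciferase activity read by luminescence after 10 minutes with Amplite reagent.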
SMN2 splice up = enhancers of SMN2 splice variant expression. HEK293 SMN2-luciferase splicing reporter, luminescence, 30-36 h. Potency, µM (doses to about 46.1 µM), for inactives: top-dose activity change, positive = activation, usual class: activators. 210,000 compounds, 2.8% hits. AID 1458; note: % of control where 0% means no effect; nearly all actives have a fitted effect of over 55% in size
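HEK293 cells carry an SMN2 […]–luciferase reporter in which exon 7 inclusion puts luciferase in frame. Cells were plated 10-12 h before compound addition, then incubated 30-36 h at 37C. ONE-Glo luminescence was read; sodium butyrate at 4.5 mM final served as control.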
ELG1 genotox = inducers of genotoxicity in HEK293T ELG1-luciferase cells; Potency, µM (top dose mostly 46 µM), for the others: at the highest dose activity change, positive = activation, most hits filed as activators; 330,000 compounds, 1.3% hits; HEK293T ELG1-luciferase reporter, luminescence, 16 h; AID 504466; note: % of control where 0% means no effect; nearly all actives have a fitted effect of over 60% in size
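DMSO vehicle served as control against compound-treated ELG1-luciferase HEK293T cells; exposure lasted 16 hr at 37 °C and 5% CO2, followed by ONE-Glo luminescence detection after 30 min.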
FLuc counter = counter-screen for miR-21 project: firefly luciferase inhibitors or activators; P08659; purified FLuc, Km substrates, luminescence inhibition; Potency, µM (titrated, usually from 57.5 µM), without a hit: at the top dose activity change, negative = inhibition, actives largely listed as inhibitors; 360,000 compounds, 6.9% hits;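 note: plate controls were vehicle for no effect and reference inhibitor for full effect; nearly all actives have a fitted effect of over 55% in size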
Target sequence (P08659 whole entry, looked up): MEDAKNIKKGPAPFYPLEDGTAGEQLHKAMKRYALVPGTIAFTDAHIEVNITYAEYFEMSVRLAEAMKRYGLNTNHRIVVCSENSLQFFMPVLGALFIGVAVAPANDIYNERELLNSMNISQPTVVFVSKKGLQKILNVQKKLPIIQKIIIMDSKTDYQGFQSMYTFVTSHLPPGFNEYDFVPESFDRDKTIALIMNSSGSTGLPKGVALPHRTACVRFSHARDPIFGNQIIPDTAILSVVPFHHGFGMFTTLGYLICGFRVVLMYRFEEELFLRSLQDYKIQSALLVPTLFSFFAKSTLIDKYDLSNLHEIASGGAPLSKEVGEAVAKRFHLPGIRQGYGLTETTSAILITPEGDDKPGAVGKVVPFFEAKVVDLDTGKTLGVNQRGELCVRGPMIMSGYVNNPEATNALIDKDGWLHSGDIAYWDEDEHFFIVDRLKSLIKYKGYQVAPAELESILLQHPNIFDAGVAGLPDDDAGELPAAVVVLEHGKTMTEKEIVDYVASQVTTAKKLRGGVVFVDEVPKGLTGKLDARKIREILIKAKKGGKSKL
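Purified P. pyralis luciferase, 10 nM final, with Km-level 10 uM D-luciferin and 10 uM ATP in 50 mM Tris acetate pH 7.5, 10 mM Mg acetate, 0.01% Tween-20, 0.05% BSA; 6-point qHTS titration about 60 µM downward; luminescence read.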
NPC1 promoter act = activates the NPC1 promoter; Huh7 NPC1 promoter luciferase reporter, 24 h; Potency, µM (highest dose often 9.22 µM), for inactives: at the top dose activation, most hits filed as activators; 320,000 compounds, 2.4% hits; note: % of control where 0% means no effect; nearly all actives have a fitted effect of over 60% in size
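Luminescence read-out of NPC1 promoter-driven luciferase in stably transfected Huh7 cells; compounds delivered in DMSO and left 24 h at 37C, 5% CO2, qHTS titration format.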
Active calls of the source: *; ? = inconclusive; nt = no result given; [ ] = another dose, or the depositor's remark. Calls come from the whole dose curve; as a rule, active = well fitted curve in the direction sought with a large enough effect; inconclusive = small, poorly fitted or top-dose-only effect, or another doubt; inactive = no such curve, though single readings can be large; an effect the other way counts as inactive or inconclusive. Potency is the fitted concentration of half-maximal effect.

SMILES	KinaseGlo FLuc	Rab9 prom act	SMN2 splice up	ELG1 genotox	FLuc counter	NPC1 promoter act
Cc1ccc2c(c1)c1c3n2CCN(C(=O)c2cccc(C(F)(F)F)c2)C3CCC1 (stereo not given)	nt	nt	-17%	nt	-5%	nt
CCCCN(CC)CCCNC(=O)Nc1sc2nc3n(c(=O)c2c1C)CCC(C)CC3 (stereo not given)	nt	nt	-5%	nt	-2%	nt
COc1cccc(/C=C2\CCC(C3CCCC3)C2=O)c1OC (stereo not given)	nt	4µM*	nt	?	1.1µM*	2.8µM*
N=c1oc2cc(O)ccc2cc1C(=O)Nc1ccc(Cl)cc1	nt	3.2µM*	nt	?	3µM*	2.2µM*
COc1ccc([C@]23Cc4ccccc4C(O2)c2c(c4ccc(OC)cc4oc2=O)O3)cc1	nt	2%[1.84 µM]	nt	nt	3.1µM*	19%[1.84 µM]
COc1ccc(S(=O)(=O)CCC(=O)NCCc2ccc(C)cc2)cc1	-2%	-3%	5%	1%	2%	-1%
CC(=O)Nc1ccc(C(=O)COC(=O)c2ccco2)c(F)c1	nt	-8%	nt	4%	13µM*	-4%
CSc1nc(N)n2nc(-c3ccc(Cl)cc3)cc2n1	nt	1.6µM*	nt	?	0.67µM*	2µM*
COC(=O)c1cc2c(cc1NC(=O)c1cnn(-c3ccccc3)c1-n1cccc1)OCO2	nt	nt	-2%	nt	-2%	nt
COc1ccccc1/C=C1/C(=O)N(c2ccc([N+](=O)[O-])cc2)N=C1C	nt	4%	nt	3%	?	0%
Nc1nc(SCC(=O)NCCCO)nc2sc3c(c12)CCC3	-4%	-6%	-7%	-4%	-18%	-3%
COc1ccc(Nc2nnc(-c3ccc(C)c(S(=O)(=O)N4CCN(C)CC4)c3)c3ccccc23)cc1	nt	nt	0%	nt	17µM*	nt
CC1CC1C(=O)OCC(=O)Nc1ccc(N=Nc2ccccc2)cc1 (stereo not given)	4%	1.8µM*	13µM*	16µM*	?	3.2µM*
COc1ccc(NC(=O)Cn2c3ncccc3c(=O)n2-c2ccc(C)c(C)c2)c(OC)c1	nt	nt	nt	nt	-5%	nt
CC(C)c1ccc(/C=N/NC(=O)c2cccc(Cl)c2)cc1	-9%	2.8µM*	16µM*	21µM*	2.7µM*	2.8µM*
Nc1cc(-c2ccc(Br)cc2)[nH]n1	3%	16%	-2%	-2%	?	18%
CCCCN1C2=NCCCN2c2ccccc21	-6%	-1%	0%	0%	-2%	0%
COC(=O)c1c(-c2cccs2)csc1NC(=O)COc1ccc(C)cc1	nt	nt	nt	nt	-18%	nt
C/C(=N\Nc1nc(C)cc(-c2ccccc2)n1)c1ccc(C)o1	-3%	-15%	-40%	-7%	?	-6%
Cc1cc2nc(N3CCN(C(=O)c4ccco4)CC3)sc2cc1C	nt	0.79µM*	nt	19%	6µM*	2.5µM*
CC1Cc2ccccc2N1C(=O)/C=C/c1cccc(F)c1 (stereo not given)	-9%	1.8µM*	11µM*	?	6µM*	2.2µM*
COc1ccc2oc(=O)c(-c3nc(C)cs3)cc2c1	?	2.8µM*	14µM*	?	?	?
O=C1/C(=C/c2ccco2)CCC1C1CCCC1 (stereo not given)	-14%	-1%	-9%	23µM*	8.5µM*	0%
c1ccc(CCc2nc3ccccc3[nH]2)cc1	-15%	?	nt	?	17µM*	?
COc1cc(/C=N/NC(=O)c2cccs2)ccc1O	nt	?	nt	21µM*	11µM*	29%
SMILES	KinaseGlo FLuc	Rab9 prom act	SMN2 splice up	ELG1 genotox	FLuc counter	NPC1 promoter act
CCCOc1ccc(-c2csc3nc[nH]c(=O)c23)cc1	nt	1.6µM*	nt	?	?	3.2µM*
O=C(O)c1ccccc1SCc1cn2ccccc2n1	-4%	9%	14%	4%	?	0%
Cc1ccc(SCc2nc(-c3ccc(C(=O)NCc4ccccc4Cl)cc3)oc2C)cc1	nt	nt	nt	nt	4%	nt
CCC(=O)Nc1ccc2c(c1)ncn2-c1ccccc1	-1%	?	?	?	15µM*	?
O=C1/C(=C/c2ccccn2)COc2ccccc21	-30%	8%	0%	-3%	8.5µM*	1%
Cc1ccc(Nc2nc(-c3ccccc3)c(CC(=O)O)s2)cc1	3%	13%	2%	?	13µM*	2%
CCOC(=O)CSc1nc(-c2ccncc2)ccc1C#N	5%	0.4µM*	1.1µM*	?	?	1.3µM*
COc1ccc(NC(=O)c2c(C)oc3ccc(O)c(CN4CCN(Cc5ccccc5)CC4)c23)cc1	nt	nt	-31%	nt	-12%	nt
O=C(c1cc2ccccc2oc1=O)N1CCOCC1	nt	?	nt	?	12µM*	?
Cc1ccc(C)c(/C(=N\N=C(N)N)C2CC2)c1	-5%[7.66 µM]	nt	-2%[9.22 µM]	nt	nt	nt
Fc1ccc(/C=N\Nc2cccc(F)c2)cc1	nt	-1%	nt	0%	13µM*	-2%
Cc1ccc(/C=C/C(=O)Nc2cccnc2)o1	-2%	?	?	0%	24µM*	26%
COc1ccccc1N1CCN(c2ncnc3c2nnn3C)CC1	nt	nt	nt	nt	5%	nt
Cc1ccc(CN(C(=O)c2ccc(OCC(C)C)cc2)c2ccccn2)o1	nt	nt	nt	nt	-18%	nt
COc1ccc2o/c(=N/NC(=O)c3cccs3)c(C(N)=O)cc2c1	-3%	?	14µM*	14%	?	?
Cn1ccsc1=NC(=O)c1ccccc1F	0%	21%	3%	-9%	-1%	4%
CCCc1ccc(C2Sc3ccccc3NC3=C2C(=O)c2ccccc23)cc1 (stereo not given)	nt	nt	-18%	nt	-3%	nt
Cc1ccc(NC(=O)Cn2c(C)cc(C)c(C#N)c2=O)cc1F	nt	nt	nt	nt	-2%	nt
COc1cccc(CNc2nc3ccccc3n2C)c1O	nt	1.8µM*	nt	9.2µM*	9.5µM*	1µM*
O=C(NCc1ccc(Cl)cc1)c1cnc(N2CCOCC2)c2ccccc12	nt	nt	nt	nt	1%	nt
CCn1nnc(NC(=O)c2ccc(C(C)(C)C)cc2)n1	-5%	1.3µM*	nt	?	3.4µM*	2.2µM*
COc1ccc(-c2cn3ccccc3n2)cc1[N+](=O)[O-]	?	1.4µM*	11µM*	?	1.7µM*	4µM*
COc1ccc(-n2c(=O)c(C)nc3cnc(Oc4cccc(Cl)c4)nc32)cc1	-2%	nt	-11%	nt	nt	nt
CCOC(=O)c1ccc(NC(=O)Nc2ccon2)cc1	nt	-9%	nt	7.3µM*	19µM*	16%
COC(=O)Cn1ncc2c(C)n(Cc3ccccc3)c(C)c2c1=O	-5%	?	18µM*	21µM*	12µM*	?
